# Experimental data taken from PubChem BioAssay (NCI).
# About 83,000 compounds went through this panel and 20% of them were active in at least one assay; those are over-represented in the sample as a whole.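 In brief: 96-well plates, 48 h treatment, single concentration, percent growth endpoint.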 A number with no mark means an inactive call. Activity calls are given as the source filed them.
# Test system: SNB-19 CNS
# Test: NCI-60 one-dose screen, 48 h (100 = growth as untreated, 0 = no growth, -100 = all killed)
# Settings: 10 µM unless noted
# Description: Growth inhibition of the SNB-19 human tumor cell line is measured as a screen for anti-cancer activity. Cells are grown in 96 well plates and exposed to the test compound for 48 hours. Compounds are tested at a single concentration, which is 10^-5 M for most compounds. The reported endpoint is percent growth (GI% or GIPRCNT), where numbers from 0 - 100% represent growth inhibition, and numbers from -100% - 0 represent cell death. For example, a value of 40 represents 60% growth inhibition. A value of 0 means no net growth occurred over the course of the experiment. A value of -40 indicates 40% of cells at the beginning of the experiment died by the end of the experiment. A value of -100 means all cells are dead at the end of the experiment.
# NCI-60 Human Tumor Cell Lines Screen was performed using the standard one-dose NCI protocol, which is described in more detail at https://dtp.cancer.gov/discovery_development/nci-60/default.htm.
# Compounds with GIPRCNT values below 10 were considered active. Activity score was based on GIPRCNT using the following formula: […]
# Score is 0 for GIPRCNT values of 100 or above, 50 for GIPRCNT values of 0, and 100 for GIPRCNT values of -100.
row,SMILES,growth
1,COc1cc2cc(Oc3ccc(NC(=O)Nc4ccc(Cl)c(C(F)(F)F)c4)cc3)c(C)nc2cc1OCCN1CCOCC1,24.4%
2,COc1ccc(C(Cc2ccccc2)NCCN2CCOCC2)cc1 (stereo not given),106%
3,Cc1ccc(-c2nc3c(c(-c4ccccc4)nn3-c3ccccc3)c(-c3ccc(O)cc3)c2C#N)cc1,69.1%
4,O=c1c2cc(F)ccc2sc2c(NCCCNCCO)nc3ccccc3c12,58.5%
5,COc1ccc(C(=O)C(C)C)c2ccccc12,108%
6,O=c1[nH][n+](-c2ccc(Br)cc2)no1,77.8%
7,O=C(N/N=C/[C@H](O)[C@H](O)[C@H](O)CO)c1ccc(NC(=O)c2cccnc2)cc1,97.7%
8,COC1=C(C)C(=O)c2c(c(CCCl)c3n2CCC3OC(C)=O)C1=O (stereo not given),1.56% (active)
9,Cc1ncc(C(=O)Nc2ccc(CN3CCN(C)CC3)c(C(F)(F)F)c2)cc1C#Cc1ccc(N)nc1,26.9%
10,Fc1cc2c(cc1Cl)N(c1ncnc3ccc(-c4cnc5cnccn45)cc13)CC2,86.2%
11,CC[C@H](C)C(=O)O[C@H]1CCC=C2C=C[C@H](C)[C@H](CC[C@@H]3CC=CC(=O)O3)[C@H]21,83.5%
12,CCOC(=O)c1sc2ncc(-c3ccc(OC)cc3)n2c1C,92.4%
13,O=c1c2cc(F)ccc2sc2c(NCCCNCCO)nc3ccc(F)cc3c12,72.6%
14,CCOC(=O)c1c2c(n(-c3ccc(C#N)cc3)c1-c1ccccc1)C=CCC2,98.4%
15,CC1=C([Se]CC(OC(=O)[C@@H](CSSC(C)(C)C)NC(=O)OC(C)(C)C)C(=O)NC(C)(C)C)C(=O)c2ccccc2C1=O (stereo not given in full),-90.8% (active)
16,CCCCCCCCCCCCCCCCCCOc1ccc(CC(=O)OCC[N+]2(C)CCCCC2)cc1,87.5%
17,O=C1CSC(c2c(Cl)cccc2Cl)N1c1nc(Cl)cc(=O)[nH]1 (stereo not given),103%
18,O=C1CCC(C(=O)NCCNCCNC(=O)C2CCC(=O)N2)N1 (stereo not given),98.3%
19,CC/C=C\C[C@@H]1C/C=C2/C(=O)C=C[C@H]2C/C=C\CCCC(=O)O1,-31.4% (active)
20,N#CC1=C(N)Oc2c(sc3c(Br)cccc23)C1c1ccc(Br)cc1 (stereo not given),52.6%

row,SMILES,growth
1,CN1C(=C2C(=O)OC(C)(C)OC2=O)CCC1C(=O)NCc1ccc(Cl)cc1Cl (stereo not given),97.7%
2,CCOC(=O)c1[nH]c(C)c(C(=O)OCc2ccccc2C#N)c1C,97.1%
3,CC1=C(C)C(=O)C(Nc2cccc(C(=O)OC(C)(C)C)c2)=C(Br)C1=O,84.6%
4,COc1ccc(-c2nc3sc(-c4ccccc4)cn3n2)cc1,65.9%
5,O=C(COc1ccc(/C=C2\Cc3ccc(Cl)cc3C2=O)cc1)Nc1nc2ccccc2s1,98%
6,COc1nc2ccc(C)cc2cc1-c1nc2c(cnn2-c2ccc(Br)cc2)c(=O)[nH]1,41.8%
7,C[C@]12CC[C@@H]3c4cc(OC(F)F)c(OS(N)(=O)=O)cc4CC[C@H]3[C@@H]1CC[C@@H]2OS(N)(=O)=O,53.6%
8,CN(C)CCNc1nc2ccccc2c2c(=O)c3cc(F)ccc3sc12,55.4%
9,CNC(C)[C@H]1CCC2C3CCC4C[C@@H](N(C)C(=O)c5ccccc5)CC[C@]4(C)C3CC[C@@]21C (stereo not given in full),66.6%
10,OC(COc1ccccc1)CN1CCN(c2ccc(Cl)cc2)CC1 (stereo not given),95.4%
11,COc1cc(C(=O)c2cc(C)c3[nH]c4ccc(O)cc4c3c2C)cc(OC)c1OC,54.1%
12,COc1ccc(CN2c3ccccc3Sc3ccccc32)c(F)c1,40.9%
13,CN1CCN(c2ccc(-c3ccc4ncc(C#N)c(Nc5ccc(F)c(Cl)c5)c4c3)cc2)CC1,72.7%
14,CCOC(=O)/C=C1\S/C(=N\Nc2ccc([N+](=O)[O-])cc2[N+](=O)[O-])N(Cc2ccccc2)C1=O,82.9%
15,Cc1cc(=O)oc2cc(OC(=O)N3CCN(C)CC3)ccc12,100%
16,c1ccc(-c2nc3nonc3nc2-c2ccccc2)cc1,77.8%
17,NCCCNc1nc2ccccc2c2c(=O)c3cc(OC(F)(F)F)ccc3sc12,7.57% (active)
18,O=C1c2ccccc2NC(n2sc3ccccc3c2=O)N1c1ccccc1 (stereo not given),101%
19,C#C[C@]1(O)CC[C@H]2[C@@H]3CC=C4c5sc(Nc6ccccc6)nc5CC[C@]4(C)[C@H]3CC[C@@]21C,49.4%
20,Brc1ccc2[nH]cc(-c3nc(-c4c[nH]c5ccncc45)cs3)c2c1,-79.5% (active)
